# HT1080NT lethal – kills 2HG-producing HT-1080-NT fibrosarcoma cells. Potency, µM (series often up to 46.1 µM), for the others: at the top dose activity, negative = less viability, hits mostly cytotoxic. AID 686970. hit rate 1.6% among 360,000. HT-1080-NT fibrosarcoma viability, CellTiter-Glo ATP luminescence, 48 h;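 further: NT is the 2HG producing partner of a matched IDH1 knockdown line; potency means the concentration at half of the fitted maximal effect; 0% = DMSO-treated cells and -100% = media-only wells without cells; nearly all actives have a fitted effect of over 55% in size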
#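 Toxicity toward the 2HG-producing NT line was scored as %Activity, normalised to DMSO and no-cell wells, from CellTiter-Glo luminescence after 48 hours' treatment.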
# HT1080 IDH1KD tx – HT-1080 IDH1 knockdown cell toxicity (counter line); AID 686971; Potency, µM (top dose mostly 46.1 µM), for the others: at the top dose activity, negative = toxicity, hits mostly cytotoxic; hit rate 2% among 360,000; HT-1080 IDH1 knockdown viability, ATP luminescence, 48 h;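 further: potency means the concentration at half of the fitted maximal effect; 0% = DMSO wells and -100% = cell-free medium wells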
#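 Using the IDH1-knockdown HT-1080 line run in the same batch and compound series as the NT line, viability after 48 h at 37 °C was determined by CellTiter-Glo luminescence and expressed as % activity.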
# IL-1B inflam inh – inflammasome signaling inhibition, IL-1 beta readout. hit rate 4.7% among 360,000. activity change, % at 57.5 µM. THP-1 LPS/ATP IL-1B secretion, AlphaLISA, 16 h; stronger effect = lower value. AID 743279; in the data active means activity change below about -50%; inconclusive means mostly about -30% to -49%
#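 THP-1 cells pretreated 1 hr with compounds (up to 57.5 uM final), then stimulated with LPS (250 ng/mL final) plus ATP (1.25 mM final); secreted IL-1B measured by AlphaLISA after 16 hr, decreased signal indicating inhibition.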
# DT40 TDP1 no CPT – qHTS for Inhibitors of human tyrosyl-DNA phosphodiesterase 1 (TDP1): qHTS in cells in absence of CPT; DT40 Tdp1-/- hTDP1 cells, no CPT, ATP luminescence, 48 h; Potency, µM (doses to about 46.2 µM), without a hit: at the top dose activity change, negative = growth inhibition, hits mostly inhibitors; hit rate 15% among 420,000; further: potency means the concentration at half of the fitted maximal effect; nearly all actives have a fitted effect of over 55% in size
#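 Luminescent ATP content (CellTiter-Glo) served as the growth readout. Knockout chicken DT40 cells expressing human TDP1 were exposed to compounds without camptothecin for a minimum 48 hr at 37 °C.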
# DT40 TDP1 CPT – DT40-hTDP1 cell growth loss with CPT; chicken DT40 Tdp1-/-;hTDP1 cells + 20 nM CPT, ATP luminescence, 48 h; Potency, µM (doses to about 46.2 µM), inactives show top-dose activity change, negative = growth inhibition, hits mostly inhibitors; hit rate 12% among 420,000; AID 686979; further: potency means the concentration at half of the fitted maximal effect; nearly all actives have a fitted effect of over 55% in size
#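 Chicken DT40 Tdp1-/- cells complemented with human TDP1, 400 cells/well, exposed to compounds plus 20 nM camptothecin for at least 48 h at 37 C; viability read as ATP content by CellTiter-Glo luminescence.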
# ELG1 DNA repair – blocks ELG1-dependent DNA repair in HEK293T cells. AID 504467. Potency, µM (top dose mostly 46.1 µM), for the others: at the highest dose activity change, negative = inhibition, most hits filed as inhibitors. HEK293T ELG1-luciferase reporter, luminescence, 16 h; DNA damage induced by 5-fluorouridine. hit rate 2.3% among 330,000; further: potency means the concentration at half of the fitted maximal effect; nearly all actives have a fitted effect of over 55% in size
#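 Luminescence from the luciferase reporter, measured 30 min after ONE-Glo reagent at room temperature, was the read-out. Beforehand, 2,000 cells per well were exposed for 16 hr at 37 °C to 5-fluorouridine together with compound or vehicle.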
# * marks the source's active call; other numbers are inactive results; ? = inconclusive; · = no result given; [ ] = dose if it differs, or a comment. Hits are enriched below; roughly 19% of the tested compounds scored in any of these assays. Unless noted, the call rests on the fitted dose curve; in most records, active means well fitted curve in the direction sought with a large enough effect; inconclusive means small, poorly fitted or top-dose-only effect, or another doubt; inactive means no such curve, though single readings can be large; an effect the other way counts as inactive or inconclusive. Unless noted, on the % scale 0 is the no-effect control and ±100 the full control effect.
SMILES,HT1080NT lethal,HT1080 IDH1KD tx,IL-1B inflam inh,DT40 TDP1 no CPT,DT40 TDP1 CPT,ELG1 DNA repair
COc1ccc(/C=N/NC(=O)COc2ccccc2-c2ccccc2)cc1,2.3µM*,0.82µM*,106,0.65µM*,0.58µM*,-11%
NC(=S)N=Nc1c(O)n(Cc2ccc(Br)cc2)c2ccccc12,?,3.7µM*,13,4.6µM*,5.2µM*,?
Cc1nnc(-c2cccc(Br)c2)c2cn(-c3ccc(Br)cc3)nc12,-12%,-27%,43,15µM*,?,?
COc1cc2c(cc1OC)CN(C(=O)Cn1ccccc1=O)CC2,-2%,7%,18,-4%,-10%,-4%
COc1cc(/C=C/C(=O)O)cc(S(=O)(=O)Nc2cccc(SC)c2)c1OC,-1%,3%,0,-23%,-10%,7%
Fc1ccc(CNc2ncnc3onc(-c4ccc(F)cc4)c23)cc1,·,·,·,23µM*,18µM*,·
O=C(Nc1cccc(Cl)c1)Nc1nccs1,-10%,-1%,27,16µM*,?,?
NS(=O)(=O)c1ccc(N2N=C(c3ccccc3)CC2c2ccccc2)cc1 (stereo unspecified),?,?,-52*,?,?,?
CCCS(=O)(=O)c1c(S(=O)(=O)CCC)c2cc(CC)ccn2c1C(=O)c1ccc(Cl)cc1,·,·,·,-26%,15µM*,·
Cc1ccc(C(=O)N2CCN(C(=O)c3ccco3)CC2)cc1NC(=O)c1ccco1,13%,21%,1,-15%,0%,-10%
CC(=O)C(Cc1ccccc1)NC(=O)COc1ccc2c(c1)OCO2 (stereo unspecified),-7%,-9%,9,-29%,0%,4%
COC(=O)CC1N(S(=O)(=O)c2ccc(C)cc2)c2ccccc2C1(C(=O)OC)C(=O)OC (stereo unspecified),3%,3%,21,?,26µM*,·
Cc1c(C(=O)N2CCCCCC2)c(S(=O)(=O)N(Cc2ccccc2)C(C)(C)C)c(C)n1C,·,·,·,21µM*,?,·
CN(C)CCOc1ccc2ccccc2c1,5%,7%,3,-17%,-10%,5%
CCCc1cc(=O)[nH]c(SC(C)C(=O)N2c3ccccc3CC2C)n1 (stereo unspecified),0%,-1%,17,-5%,-31%,-1%
COc1ccccc1CCC(=O)Nc1cc(S(=O)(=O)N2CCCCC2)ccc1N1CCN(C)CC1,3%,6%,?,21µM*,?,11%
O=c1c2c3c(sc2nc(NCCO)n1Cc1ccco1)CCCCC3,-25%,?,-7,?,-64%,?
O=C(NNC(=O)c1cccs1)c1ccncc1,-8%,-13%,3,1%,-1%,-7%
Cc1ccc(NS(=O)(=O)c2ccc(Cl)c(NC(=S)NC(=O)C3CCCCC3)c2)cc1Cl,?,?,-77*,?,23µM*,-21%
Nc1nonc1-n1nnc(C(=O)N/N=C/c2ccccc2)c1CN1CCc2ccccc21,0%,5%,6,?,?,-3%
CCOC(=O)c1c(-c2ccccc2)csc1NC(=O)c1cc(-c2cccc(OC)c2)on1,·,·,·,9%,?,·
Cc1nnc(-c2ccccc2)nc1N(C)C,21%,19%,-1,-16%,1%,25%
NC(=O)C1CCN(C(=O)c2ccc(NS(=O)(=O)c3ccc(Br)s3)cc2)CC1,0%,1%,0,5%,4%,10%
O=C1C(Br)=C(c2ccccc2)C(c2ccccc2)=C1c1ccccc1,1%,?,-13,0.92µM*,0.58µM*,·
CCOC(=O)/C(=C/Nc1ccc(F)cc1)[N+](=O)[O-],-12%,1%,0,-7%,-3%,-2%
SMILES,HT1080NT lethal,HT1080 IDH1KD tx,IL-1B inflam inh,DT40 TDP1 no CPT,DT40 TDP1 CPT,ELG1 DNA repair
Cc1ccc(C(=O)N2CCCCC2)cc1S(=O)(=O)N1CCCC1,0%,7%,11,11%,19%,-7%
OC[C@H]1O[C@@H](O[C@@H]2[C@@H](CO)O[C@](O)(CO)[C@H]2O)[C@H](O)[C@@H](O)[C@H]1O,·,·,·,-7%,-11%,·
Cn1c(=O)c2[nH]c(-c3ccccc3)nc2n(C)c1=O,·,·,·,·,·,11%
O=C(NCc1nc2ccccc2[nH]1)C1=C[C@@H](c2ccc(C(F)(F)F)cc2)C[C@@H](OCc2ccc(CO)cc2)O1,?,?,-12,18µM*,?,·
O=C(Nc1ccccc1)c1cc(C2COCCN2C(=O)CCCc2ccccc2)on1 (stereo unspecified),2%,6%,-12,?,?,·
CCCCCCCNC(=O)C1(CC2CC(c3cccc(Br)c3)=NO2)CCN(C(=O)OC(C)(C)C)CC1 (stereo unspecified),7%,0%,-2,15µM*,?,-17%
O=C1OCC2=C1C(c1ccc(F)cc1)CC(=O)N2c1ccccc1 (stereo unspecified),·,·,·,·,·,1%
CCN(C(=O)Cn1nnc2sc3c(c2c1=O)CCC(C(C)(C)C)C3)c1cccc(C)c1 (stereo unspecified),·,·,·,21µM*,16µM*,·
O=C(CCc1nc2ccccc2s1)Nc1cccnc1,20%,17%,42,-29%,-25%,5%
Cc1oc2ncn(C)c(=O)c2c1C(=O)Nc1ccc(F)cc1,·,·,·,-20%,-1%,·
Oc1ccccc1/C=N/NC(=S)NC1CC2CCC1C2 (stereo unspecified),21µM*,?,-78*,?,?,?
Cn1cccc1C(=O)N1CCC[C@@]2(CCN(C(=O)Nc3cccc(C#N)c3)C2)C1,·,·,·,-16%,-5%,·
O=C(CCN1CCC2CCC(C2)C1)c1ccccc1 (stereo unspecified),7%,6%,-4,2.6µM*,2.6µM*,·
CCOC(=O)c1c(CN2CCOCC2)n(-c2ccccc2)c2cc(Br)c(O)cc12,6%,-8%,-15,18%,-16%,23µM*
